Screen size: about 5,500 compounds; about 2,000 (36%) were called active. Not shown: some 18% with an inconclusive outcome. Rule as the data show it: active = normalized growth mostly below about 0.91 (no sharp cut-off); inconclusive = no clear call, values can overlap the other calls; inactive = mostly above about 0.92. Some of the results follow.
Assay: chemical genetic growth profiling, strain panel (AID 1159580);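 also: tested at 20 µM; growth read once vehicle control cultures reached saturation at 30 °C; 1 = growth at the plate median or of vehicle wells; lower values mean less growth of the strain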
Conditions: S. cerevisiae deletion strains, growth OD

Measured: normalized growth

CC(C)CCCC(C)N (configuration not stated)
inactive: locus YAL021C, strain ccr4, active compounds read low 1.03 | locus YAL026C, strain drs2, active compounds read low 1.02 | locus YAL030W, strain snc1, active compounds read low 1.02 | locus YBL061C, strain skt5, active compounds read low 1.02 | locus YBR009C, strain hhf1, active compounds read low 1.02 | locus YBR023C, strain chs3, active compounds read low 1.03 | locus YBR171W, strain sec66, active compounds read low 1.05 | locus YBR231C, strain swc5, active compounds read low 1.02 | locus YBR279W, strain paf1, active compounds read low 1.02 | locus YCL011C, strain gbp2, active compounds read low 1.04 | locus YCL016C, strain dcc1, active compounds read low 1.02 | locus YCL061C, strain MRC1, active compounds read low 1.01 | locus YCL069W, strain vba3, active compounds read low 1.03 | locus YCR088W, strain abp1, active compounds read low 1.03 | locus YDL005C, strain med2, active compounds read low 1.04 | locus YDL040C, strain nat1, active compounds read low 1.02 | locus YDR001C, strain nth1, active compounds read low 1.02 | locus YDR069C, strain doa4, active compounds read low 1.04 | locus YDR137W, strain rgp1, active compounds read low 0.99 | locus YDR159W, strain sac3, active compounds read low 0.97 | locus YDR195W, strain ref2 1.03 | locus YDR297W, strain sur2, active compounds read low 1.02 | locus YDR334W, strain swr1, active compounds read low 1.03 | locus YDR335W, strain msn5, active compounds read low 1.04 | locus YDR392W, strain spt3, active compounds read low 0.963 | locus YEL003W, strain gim4, active compounds read low 1.02 | locus YEL037C, strain rad23, active compounds read low 1.04 | locus YEL061C, strain CIN8 (second series), active compounds read low 1.01 | locus YER015W, strain faa2, active compounds read low 1.02 | locus YER016W, strain bim1, active compounds read low 1.05 | locus YER111C, strain swi4, active compounds read low 1.04 | locus YER155C, strain BEM2 (second series), active compounds read low 1.03 | locus YFR010W, strain ubp6, active compounds read low 1.01 | locus YGL167C, strain pmr1, active compounds read low 1.03 | locus YGL173C, strain kem1, active compounds read low 1.01 | locus YGL227W, strain vid30, active compounds read low 1.04 | locus YGL240W, strain doc1, active compounds read low 0.983 | locus YGL253W, strain hxk2, active compounds read low 1.04 | locus YHR013C, strain ard1, active compounds read low 1.03 | locus YHR027C, strain rpn1, active compounds read low 1.02 | locus YHR142W, strain chs7, active compounds read low 1.05 | locus YJL092W, strain hpr5, active compounds read low 1.02 | locus YJL095W, strain BCK1 (second series), active compounds read low 1.03 | locus YJL115W, strain asf1, active compounds read low 1.03 | locus YJL129C, strain trk1, active compounds read low 1.04 | locus YJL154C, strain vps35, active compounds read low 1.03 | locus YJL164C, strain tpk1, active compounds read low 1.03 | locus YJL166W, strain qcr8, active compounds read low 1.02 | locus YJL187C, strain SWE1, active compounds read low 1.02 | locus YKL160W, strain elf1, active compounds read low 1.03 | locus YKR026C, strain gcn3, active compounds read low 1.02 | locus YKR091W, strain srl3, active compounds read low 1.01 | locus YLL001W, strain dnm1, active compounds read low 1 | locus YLL026W, active compounds read low 1.01 | locus YLL041C, strain sdh2, active compounds read low 1.03 | locus YLR027C, strain aat2, active compounds read low 1.03 | locus YLR221C, strain rsa3, active compounds read low 1.01 | locus YLR258W, strain gsy2, active compounds read low 1.01 | locus YLR262C, strain YPT6 (second series), active compounds read low 0.999 | locus YLR320W, strain mms22, active compounds read low 0.977 | locus YLR342W, strain FKS1, active compounds read low 1.03 | locus YLR357W, strain rsc2, active compounds read low 1.06 | locus YLR370C, strain arc18, active compounds read low 1.03 | locus YLR384C, strain iki3, active compounds read low 1.03 | locus YML120C, strain ndi1, active compounds read low 1.02 | locus YMR058W, strain fet3, active compounds read low 1.01 | locus YMR125W, strain sto1, active compounds read low 1.04 | locus YMR129W, active compounds read low 1.02 | locus YMR205C, strain PFK2, active compounds read low 1.01 | locus YMR231W, strain pep5, active compounds read low 1.03 | locus YNL071W, strain lat1, active compounds read low 1.03 | locus YNL209W, strain ssb2, active compounds read low 1.03 | locus YNL248C, strain rpa49, active compounds read low 1.07 | locus YNL322C, strain KRE1 (second series), active compounds read low 1.04 | locus YNR049C, strain mso1, active compounds read low 1.03 | locus YOR001W, strain rrp6, active compounds read low 1.02 | locus YOR070C, strain gyp1, active compounds read low 1.02 | locus YOR080W, strain dia2, active compounds read low 1.03 | locus YOR083W, strain WHI5, active compounds read low 0.968 | locus YOR106W, strain vam3, active compounds read low 1.04 | locus YOR265W, strain rbl2, active compounds read low 1.02 | locus YOR270C, strain vph1, active compounds read low 1.14 | locus YOR290C, strain snf2, active compounds read low 1.03 | locus YPL051W, strain arl3, active compounds read low 1.02 | locus YPL078C, strain atp4, active compounds read low 1.04 | locus YPL106C, strain sse1, active compounds read low 1.05 | locus YPL240C, strain hsp82, active compounds read low 1.03
